Experimental data: PubChem BioAssay AID1117271 (Broad Institute, 2014)
Measured potencies and affinities stand elsewhere. Activity calls are given as the source filed them. How the calls were made is not given here.

Experiment: inhibitors of orthopox intermediate gene expression, dose response, cell-based, single fluorophore reporter, dry powder (AID 1117271)

For `COc1ccccc1-c1ccc(CN(C)C[C@@H]2Oc3cc(C#C[C@@H](C)O)ccc3S(=O)(=O)N([C@@H](C)CO)C[C@@H]2C)cc1`, the outcome was “inactive”.
